Data as given in PubChem BioAssay AID624404 (Broad Institute, 2012).
In all, about 1,800 compounds went through this assay and about 710 (39%) were called active. About 28% were inconclusive and are not listed. Only a sample is shown. Potency and affinity values are given separately. Unmarked numbers belong to inactive results.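 Rule for the calls: active = luciferase signal rise whose fitted curve crosses a set activity limit at or below the top valid tested dose; inconclusive = flat fit with 30 to 70% rise, or poor fit; inactive = signal falling, flat within 30%, or crossing above top dose.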

Assay: luciferase activators in glycosylation-insensitive reporter cells, dose response, counter-screen for N-linked glycosylation inhibitor project, D54 LucT cells, luminescence, cherry pick (AID 624404);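 note: 0% = median neutral control signal and 100% = twice that signal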
Conditions: D54 LucT luciferase reporter counterscreen, 24 h; series mostly up to 19.5 µM; activity increase (luciferase signal): at the top concentration

Compound | activity increase (luciferase signal) [%]
Cc1ccc(CCC(=O)Nc2ncc(Cc3cc(Cl)ccc3Cl)s2)o1 | 6.25
COc1ccc(-c2nc(NC(=O)C3CC(=O)N(c4ccc5c(c4)OCCO5)C3)sc2C)cc1 (centres undefined) | -41.9
CCCCCCCCCCCCCCCC[n+]1ccc(/C=N/O)cc1 | -67.7
CCOC(=O)C(C)Oc1cccc2c(=O)n(CC(=O)NCc3ccc(F)cc3)ccc12 (centres undefined) | 13.6
Cc1ccc(CNC(=O)Cc2ccc(Br)cc2)cc1 | 46.7
COc1ccc(CCn2c(=N)c(C(=O)NCc3ccco3)cc3c(=O)n4ccccc4nc32)cc1 | -8.69
CCN(CC)CCNC(=O)c1cc2c(-c3ccc(Cl)cc3)nn(C)c2s1 | 49.2
CC1(C(=O)NCc2ccccc2)Cc2c(-c3ccc4c(c3)OCO4)ccnc2O1 (centres undefined) | 17.4
CC1(C(=O)NCc2ccccc2)Cc2c(-c3ccccc3)ccnc2O1 (centres undefined) | 2.35
CC(=O)c1cccc(-c2ccnc3c2CC(C(=O)NCc2ccco2)O3)c1 (centres undefined) | 22.9
COc1ccc(NC(=O)C2(C)Cc3c(-c4cccc(C(N)=O)c4)ccnc3O2)cn1 (centres undefined) | 7.81
CC1(C(=O)Nc2ccc(Cl)cc2)Cc2c(-c3cccc(C(N)=O)c3)ccnc2O1 (centres undefined) | 45.1
COc1ccccc1C(=O)Nc1nnc(CCc2ccccc2)s1 | 66.8
CN(C)S(=O)(=O)c1ccc(N2CCCC2)c(C(=O)Nc2nc(-c3ccc(F)cc3)cs2)c1 | 11.7
CC(C)(C)n1nnnc1C(c1ccccc1)N1CCc2ccccc2C1 (centres undefined) | 29.5
Nc1ncnc(Sc2ccc(Cl)cc2)c1[N+](=O)[O-] | -13.9
CCNC(=O)c1cc2c(=O)n3cccc(C)c3nc2n(CCc2ccccc2)c1=N | 3.44
Cc1cccn2c(=O)c3cc(C(=O)NCCN4CCOCC4)c(=N)n(CCc4ccccc4)c3nc12 | -13.9
CCC1=Nc2cc(C(=O)NCCCOC)ccc2Sc2ccccc21 | -3.33
O=C(NCc1ccco1)c1nn2c(C(F)(F)F)cc(-c3cccs3)nc2c1Br | -13.3
NNC(=O)c1oc2nc(-c3ccco3)cc(-c3ccco3)c2c1N | 37.9

Compound | activity increase (luciferase signal) [%]
COc1ccc(C(=O)NCc2nnc(SCC(=O)NO)n2Cc2ccccc2)cc1 | 26.2
Cn1nc(C(F)(F)F)c(/C=N/OC(=O)c2ccccc2Cl)c1SCc1ccccc1Cl | -45.1
COc1ccc(OC)c(-c2nnc3n2N=C(c2ccc(OC)c(OC4CCCC4)c2)CS3)c1 | -37.9
S=c1[nH]nc(-c2cc(-c3ccccc3)n[nH]2)n1/N=C/C(Br)=C/c1ccccc1 | -47.3
Clc1ccc(C2=Nn3c(nnc3-c3cc(-c4ccccc4)n[nH]3)SC2)cc1 | -0.549
CC(Oc1ccc2c(c1)c1ccnc3c4ccccc4c(=O)n2c13)C(=O)NCCN1CCOCC1 (centres undefined) | -14.3
Oc1ccc(NCc2ccccc2OCc2ccccc2)cc1 | 24.2
CCn1c2ccccc2c2cc(NC(=O)COC(=O)c3ccc(O)cc3)ccc21 | 5.23
c1ccc2c(c1)c1c(c3ccccc32)CN2CCCC2C1 (centres undefined) | 0.935
FC(F)(F)c1nnc2c(Sc3ccc(Cl)cc3)nc3ccccc3n12 | -57
CCN(CC)CCCNc1cc(C)c(C#N)c2nc3ccccc3n12 | -16.2
Cc1nnc2c(NCCC(C)C)nc3ccccc3n12 | 38.9
Cc1cc([N+](=O)[O-])ccc1Nc1nc2ccccc2n2cnnc12 | 0.819
COc1ccc(S(=O)(=O)Nc2c(C(=O)O)[nH]c3ccc(OC)cc23)c(OC)c1 | 26.5
Cc1ccc(NC(=O)c2cc(S(=O)(=O)N(C)C)ccc2N2CCCC2)cc1F | 18.8
COc1cc(-c2noc(C)c2/C=C/c2ccc(OC(C)=O)cc2)cc(OC)c1OC | 11.2
COc1cc(NC(=O)c2cc(-c3ccccc3)nc3c2cnn3C(C)C)cc(OC)c1OC | -29.9
NC(=O)c1cccc(Nc2nc(C(N)CCc3ccccc3)cs2)n1 (centres undefined) | 7.8
CCOC(=O)C1CCN(S(=O)(=O)Cc2ccccc2)CC1 | 46
O=C1CCCC2=C1C(c1ccco1)Nc1ccc(C(=O)c3ccccc3)cc1N2 (centres undefined) | 41.2
CCCn1c2ccccc2c2cnn(CC(=O)NC3CCCC(C)C3C)c(=O)c21 (centres undefined) | -3.18

Compound | activity increase (luciferase signal) [%]
CCOc1ccccc1NC(=O)CN(c1ccc(OC)cc1)S(=O)(=O)c1c(C)noc1C | 52.5
COc1ccc(OC)c(N(CC(=O)Nc2cccnc2)S(=O)(=O)c2ccc(C)cc2)c1 | 4.3
COc1ccc(N(CC(=O)Nc2cc(Cl)ccc2OC)S(=O)(=O)c2c(C)noc2C)cc1 | -20.4
CN(C)Cc1c(O)ccc2c1O/C(=C\C=C\c1ccccc1)C2=O | 31.8
O=C(CCl)N1CCCC1c1ccc2c(c1)OCCO2 (centres undefined) | -11.8
COc1ccc(/C=N/NC(=O)c2ccc(COc3ccccc3Cl)o2)c(OC)c1C | 27.4
CC(C)C(=O)Nc1ccc(C(=O)N/N=C/c2cc(Br)cc(Br)c2O)cc1 | 11.7
Cc1cc2nnc(SCC(=O)NCc3cccs3)n2c2ccccc12 | 45.3
CNC(=O)c1cccc2nc3ccccc3nc12 | -11.8
CCOC(=O)c1ccc(Oc2cc(C)nc(SC)n2)cc1 | -2.48
Cc1cc(C)c(C)c(OC(=O)c2sc(Cl)nc2C)c1 | -28.2
CCOC(=O)c1ccc(N=c2sc(C(=O)OC)cc(=O)n2Cc2ccco2)cc1 | -0.7
CCn1cc([N+](=O)[O-])c(C(=O)Nc2nc(-c3ccc(C)c(C)c3)c(C)s2)n1 | -9.26
COc1cccc(Oc2ccc(C(F)(F)F)cc2NC(=O)CN2C(=O)NC3(CCCC3)C2=O)c1 | 19.9
COC(=O)c1cc(OC)c(OC)cc1NC(=S)NC(=O)c1ccco1 | 17.6
CCN(CC)CCCNc1nc2ccccc2c2nc(-c3ccncc3)nn12 | -2.43
CN(C)CCCNc1c2c(nc3ccccc13)CCC2 | 0
Cc1cc(NCCCN(C)C)n2c(nc3ccccc32)c1C#N | -10.7
CN(C)CCOc1nc(-c2ccccc2)nc2c1oc1ccccc12 | 14.3
c1ccc(CNc2nc(NCCc3ccncc3)c3sccc3n2)cc1 | -4.58
O=C(CSc1ncnc2nc[nH]c12)c1ccc([N+](=O)[O-])cc1 | -6.76

Compound | activity increase (luciferase signal) [%]
COc1cc(C(=O)OCC(=O)c2cc(C)n(C)c2C)cc(OC)c1OC | 13.5
COc1cc(COCC(O)CN2CCN(CCN3C(=O)c4cccc5cccc(c45)C3=O)CC2)cc(OC)c1OC (centres undefined) | -1.72
C=CCOc1ccc2nc(NC(=O)OC)[nH]c2c1 | 11.3
Cc1noc2ncnc(Sc3ccccc3Cl)c12 | 39.8
CCc1nn2c(N(C)CCO)cc(C)nc2c1-c1ccc(F)cc1 | 3.57
OC1CCCN(Cc2c3ccccc3cc3ccccc23)C1 (centres undefined) | 36
CN(C)CCNC(=O)c1cccc2nc3c(ccc4ccccc43)nc12 | 34.8
CCOC(=O)c1cnc2c(C)cc(C)cc2c1NCCCN1CCOCC1 | 34.1
CCOC(=O)c1cc2sccc2n1CC(=O)N1CCc2ccccc21 | 38.1
COc1cc(-c2noc(C)c2/C=C/c2ccc(N)cc2)cc(OC)c1OC | 4.57
Cc1ccc(Nc2nnc(SCC(=O)Nc3ncc(S(=O)(=O)c4ccc([N+](=O)[O-])cc4)s3)s2)cc1 | 35.6
CCOC(=O)c1c(C)oc2c(F)c(F)c(F)c(F)c2c1=O | -70.7
CCOc1ccc2c(c1)C(=NNC(=O)c1ccncc1)c1cc(OCC)ccc1-2 | -20.8
CNc1ccc(Br)cc(C(=O)/C=C/c2cccc(OC)c2OC)c1=O | 17.9
COc1ccc(C(=O)CSc2nn3c(=O)c(C(C)(C)C)nnc3s2)cc1 | 22.2
CCN(CC)C(=O)CSc1nc2c(sc(=S)n2-c2ccccc2)c(=O)n1Cc1ccco1 | -39.3
COC(=O)c1ccc2c(=O)n(Cc3ccco3)c(SCC(=O)Nc3cc(C)on3)nc2c1 | -15.7
CCOC(=O)c1ccc(/C=C2/C=C(c3ccccc3)N(c3ccc(Cl)c(C(=O)O)c3)C2=O)cc1 | -17
Cn1c(N)c(C(=O)COC(=O)c2cc(S(=O)(=O)N3CCOCC3)ccc2F)c(=O)n(C)c1=O | 4.76
Cc1ccc(Cl)cc1N1CCN(S(=O)(=O)c2ccc(-c3ccc(=O)[nH]n3)o2)CC1 | 30.2
CCCn1c(=N)n(CC(=O)c2ccc([N+](=O)[O-])cc2)c2ccccc21 | 58.5
